The list is not random: actives were taken first. Their share in the collection is about 3%.
Sm TGR block: qHTS Assay for the Inhibitors of Schistosoma Mansoni Peroxiredoxins. purified TGR, DTNB reduction, TNB absorbance 405 nm. 3% of 360,000 active. Schistosoma mansoni thioredoxin glutathione reductase (TGR), Q962Y6. Potency, µM (highest dose often 114 µM), most hits filed as inhibitors; active = well fitted inhibition curve with a large enough effect; inconclusive = small, poorly fitted or top-dose-only effect; inactive = no such curve, though single readings can be large or run the other way; also: nearly all actives have a fitted effect of over 60% in size
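First, TGR (20 nM dispensed) and NADPH were mixed with compound. Second, a 15 min room-temperature incubation followed. Third, further NADPH and then DTNB were added to start the reaction. Finally, TNB absorbance was monitored kinetically.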
SARS PLpro yeast: qHTS of Yeast-based Assay for SARS-CoV PLP; S. cerevisiae expressing SARS-CoV PLpro, growth rescue; Potency, µM (doses to about 32.9 µM), hits mostly activators; 0.19% of 330,000 active; AID 485353, 2010; calls by dose curve; also: nearly all actives have a fitted effect of over 55% in size
Large screens that a line does not name were inactive.

CC(CNC(=O)c1sc2ncccc2c1-n1cccc1)c1ccccc1 (centres undefined)	none (no result: SARS PLpro yeast)
Cc1cccc(-n2cnc3cc(C(=O)NC4CCCCCC4)ccc32)c1	none (no result: SARS PLpro yeast)
COc1ccc(S(=O)(=O)c2c(Nc3ccccc3F)sc(C(=O)c3cccc(OC)c3)c2N)cc1	none (no result: SARS PLpro yeast)
CCN(CC)C1CC(=O)N(c2ccc(Br)cc2)C1=O (centres undefined)	Sm TGR block 7.08µM
N#C/C(=C\c1cc(Br)c(O)c(Br)c1)c1nc2ccccc2c(=O)[nH]1	none (no result: SARS PLpro yeast)
COc1ccc(-c2nnc(SCC(=O)c3[nH]c(C)c(C(C)=O)c3C)o2)cc1	none
CCOCCc1nnc(NC(=O)C(=O)c2cc(C)n(-c3ccc(C)cc3C)c2C)s1	none (no result: SARS PLpro yeast)
O=C(NC1CC(=O)N(c2cccc(F)c2)C1)C1CC1 (centres undefined)	none (no result: SARS PLpro yeast)
COc1cc(CNC(=O)C2CCCC2)cc(OC)c1OC	Sm TGR block 3.2µM
CNc1ccccc1	none
Cc1ccc(Cl)cc1N1CCN(C(=O)c2cnc(N3CCOCC3)c3ccccc23)CC1	none (no result: SARS PLpro yeast)
Cn1c(SCc2ccc(Br)cc2)nc2c([nH]c3ccccc32)c1=O	none (no result: SARS PLpro yeast)
COc1cc(C)c(Cl)cc1S(=O)(=O)NCCc1c(C)[nH]c2ccccc12	none (no result: SARS PLpro yeast)
Cc1ccc(S(=O)(=O)CCC(=O)c2ccc(O)cc2O)cc1	Sm TGR block 0.45µM
O=C(NC1(C(F)(F)F)Oc2ccccc2O1)N1CCC2(CC1)OCCO2	Sm TGR block 18µM
COc1ccc(Cl)cc1NC(=O)CSc1nnc(C)n2c1cc1occc12	none (no result: SARS PLpro yeast)
Cc1oc2c(c(C)cc3oc(=O)c(CC(=O)NCCc4ccccc4F)c(C)c32)c1C	none (no result: SARS PLpro yeast)
Cc1ccc(CNC(=O)Cn2c(=O)n(-c3ccc(C)cc3)c(=O)c3c2c2cc(C)ccc2n3C)cc1	none (no result: SARS PLpro yeast)
Cc1cc(C)c(NC(=O)Cn2nc3c(cc2=O)CCCC3)c(C)c1	none (no result: SARS PLpro yeast)
CCc1ccc(C(=O)c2cn(CC(=O)Nc3cc(OC)ccc3OC)c3nc(C)ccc3c2=O)cc1	none (no result: SARS PLpro yeast)
CCOC(=O)c1cc2c(=O)n3ccccc3nc2n(CC2CCCO2)c1=NC(=O)c1ccc(F)cc1 (centres undefined)	none (no result: SARS PLpro yeast)
NC(=O)c1ccc(Oc2ccc(Cl)cc2)c([N+](=O)[O-])c1	none
COc1cccc(OC)c1Nc1nc(C)nc2c1nnn2Cc1ccccc1Cl	none
COc1ccc(N(CC(=O)NCCSCc2ccco2)S(=O)(=O)c2ccc(C)cc2)cc1	Sm TGR block 28µM
COc1ccc(CN(C(=O)/C=C/c2ccco2)C2CCS(=O)(=O)C2)cc1OC (centres undefined)	Sm TGR block 3.5µM
C/C=C\C=C/C(=O)Nc1cccc(C2=NOC3(C2)C[C@H](C(N)=O)N(C(=O)CC)C3)c1 (some centres undefined)	Sm TGR block 1.8µM
COc1ccc(C2CC23N=C(c2ccccc2)OC3=O)cc1 (centres undefined)	Sm TGR block 22.4µM
O=c1c(Cl)c(Cl)cnn1Cc1nnc(-c2ccc(Cl)cc2)o1	Sm TGR block 4.47µM
Cc1ccc(NC(=O)/C(=C/c2cccc([N+](=O)[O-])c2)NC(=O)C2CCCCC2)cc1	none
Cc1cnc(C(=O)Nc2ccccc2-n2cccc2)cn1	Sm TGR block 50µM
CCOCCCN1C(=O)C(=O)N(CC(=O)N2c3ccccc3NC(=O)CC2C)C1=O (centres undefined)	none
CCCC(=O)Nc1nnc(SCc2cc(=O)c3ccc(C)cc3[nH]2)s1	none (no result: SARS PLpro yeast)
CCCCCn1c(-c2ccco2)nc2nc3ccccc3nc21	Sm TGR block inconclusive
CCc1ccccc1NC(=O)c1ccc2c(c1)N(Cc1cc(C)ccc1C)C(=O)c1ccccc1S2(=O)=O	none (no result: SARS PLpro yeast)
O=C(CCN1C(=O)/C(=C\c2cccs2)SC1=S)NC1=NCCS1	none
CCOc1ccc(CCNC(=O)c2cnc3sc(N4CCC(C)CC4)nn3c2=O)cc1	none (no result: SARS PLpro yeast)
Cc1ccc(CSc2nnc(SCC(=O)N/N=C/c3c(C)nn(-c4ccccc4)c3C)s2)cc1	none
CCN(Cc1ccccc1)Cc1c(O)ccc2c(=O)c(-c3ccc(Cl)cc3)coc12	none (no result: SARS PLpro yeast)
COc1cc2c(cc1OC)[C@@H](Cc1ccc(OCCC#N)cc1)N(C)CC2	Sm TGR block 50.1µM
CC(C)(C)C#CC(CCc1ccccc1)OS(N)(=O)=O (centres undefined)	Sm TGR block 28µM
Cc1ccc(-c2nn(-c3ccccc3)cc2/C=C(\C#N)c2cccc(C#N)c2)o1	Sm TGR block 50µM
Cc1ccc(NC(=O)c2cccn2-c2nnc(N3CCCCC3)s2)cc1Cl	none (no result: SARS PLpro yeast)
COc1ccc2c(CNCc3ccccc3OC)c(C(=O)O)n(Cc3ccc(F)cc3Cl)c2c1	none (no result: SARS PLpro yeast)
COCc1cc(CN2CCN(C)CC2)c(O)c2ncccc12	Sm TGR block 14µM, SARS PLpro yeast inconclusive
COc1ccc(Br)cc1CNC(=O)c1cnc2sc(N3CCCC3)nn2c1=O	none (no result: SARS PLpro yeast)
CC(/C=N/Nc1ccc2nncn2n1)=C\c1ccccc1	Sm TGR block 45µM
COc1ccc(NC(=O)CCl)cn1	Sm TGR block 14.1µM
CC(C)NC(=O)CCCN1C(=O)c2ccccc2Sc2ncccc21	Sm TGR block 79µM
O=C(CC1C(=O)N(c2ccccc2)C(=O)N1Cc1ccc2c(c1)OCO2)Nc1ccccc1 (centres undefined)	none (no result: SARS PLpro yeast)
COCCCNC(=O)c1ccc(Cn2c(=O)c3ccccc3n(Cc3c(C)cc(C)cc3C)c2=O)cc1	none (no result: SARS PLpro yeast)
Cn1c(=O)c(=O)n(C)c2cc(S(=O)(=O)N3CCN(c4ccccc4)CC3)ccc21	none (no result: SARS PLpro yeast)
CCc1ccc(NC2CC(=O)N(c3ccc(OC)cc3OC)C2=O)cc1 (centres undefined)	Sm TGR block 35µM
COC(=O)c1cc2sc(C)cc2n1CC(=O)Nc1cccc(SC)c1	none (no result: SARS PLpro yeast)
O=C(c1nc2ccc(Cl)cn2c1CNCCn1ccnc1)N1CCCCCCC1	none
Cc1ccc(C2(C)NC(=O)N(CC(=O)N3CCN(S(=O)(=O)c4cccc(F)c4)CC3)C2=O)cc1 (centres undefined)	none
CCC(C)NC(=O)Cn1c(=O)n(CCCC(=O)NCc2ccc(C)cc2)c(=O)c2ccccc21 (centres undefined)	none (no result: SARS PLpro yeast)
COc1ccccc1N1CCN(C(=O)c2cc(CC(C)C)on2)CC1	none (no result: SARS PLpro yeast)
Oc1ccc(N2CCN(C(c3ccncc3)c3nnnn3C3CCCC3)CC2)cc1 (centres undefined)	none
COc1ccc(C2=NO[C@@H]3C(=O)N(c4c(C)cccc4C)C(=O)[C@H]23)cc1OC	Sm TGR block inconclusive
O=C1C2C3C=CC(C3)C2C(=O)N1CNc1ccc(O)cc1 (centres undefined)	Sm TGR block 45µM
COc1ccccc1N=c1scc(-c2ccc(S(=O)(=O)N3CCCC3)cc2)n1C	none (no result: SARS PLpro yeast)
CCOC(=O)c1cccc(NC(=O)C2CCN(S(=O)(=O)c3ccc4c(c3)oc(=O)n4C)CC2)c1	none (no result: SARS PLpro yeast)
O=C(O)Cc1sc(N/N=C\c2ccccc2)nc1-c1ccccc1	Sm TGR block 2.2µM
Cc1c(Cl)cccc1NC(=O)CSc1ncc(S(=O)(=O)c2ccc(C(C)C)cc2)c(=O)[nH]1	none (no result: SARS PLpro yeast)
COc1ccc(CC(=O)N2CCc3cc(OC)c(OC)cc3C2COc2ccc3c(C)cc(=O)oc3c2)cc1OC (centres undefined)	none (no result: SARS PLpro yeast)
O=C(NC(=S)NCCc1ccccc1)c1ccccc1	Sm TGR block 18µM
CC(C)CC(c1nnnn1Cc1ccco1)N1CCN(c2cccc(Cl)c2)CC1 (centres undefined)	none
